Assay results published in the supplement of paper PMC10849652.
Targets with a hit are over-represented here; the source holds about 8,800 in all. About 0.5% of all pairs of compound and target were hits.

Columns and labels:
Experiment in all cases: log2 fold change, soluble protein after heating vs DMSO (PISA); higher = thermal stabilisation; K562 lysate, 10 uM; active = over 0.2 and 3.5 SD of the protein, either way, in both replicates (recomputed)
vemurafenib = compound: CCCS(=O)(=O)Nc1ccc(F)c(C(=O)c2c[nH]c3ncc(-c4ccc(Cl)cc4)cc23)c1F [vemurafenib]
Procedure, shortened: (§1)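 Soluble protein was defined as the supernatant remaining after 21,000xg for 90 min, following pooling of heated aliquots and adjustment to 0.5% NP-40 at 4°C. Before that, crude K562 extract at 1 mg/mL protein in PBS pH 7.4 with 1 mM MgCl2 was treated with 10 μM compound for 30 min and heated for 3 min across 48°C-58°C. Quantification used TMTpro 16plex LC-MS/MS with channel sums equalised, and values are log-two fold changes in thermal stability relative to solvent controls from duplicates.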

[1] = compound: CCCS(=O)(=O)Nc1ccc(F)c(C(=O)c2c[nH]c3ncc(Cl)cc23)c1F
Procedure, shortened: as §1

barasertib = compound: CCN(CCCOc1ccc2c(Nc3cc(CC(=O)Nc4cccc(F)c4)[nH]n3)ncnc2c1)CCOP(=O)(O)O [barasertib]
Procedure, shortened: as §1

[2] = compound: CC[C@@H]1C(=O)N(C)c2cnc(Nc3ccc(C(=O)NC4CCN(C)CC4)cc3OC)nc2N1C1CCCC1
Procedure, shortened: as §1

volasertib = compound: CC[C@@H]1C(=O)N(C)c2cnc(Nc3ccc(C(=O)N[C@H]4CC[C@H](N5CCN(CC6CC6)CC5)CC4)cc3OC)nc2N1C(C)C [volasertib]
Procedure, shortened: as §1

[3] = compound: CCn1c(C(=O)N(C2CC2)C2CC2)cc2c3c(ncn3C)c(Nc3cc(C)n(C)n3)nc21
Procedure, shortened: as §1

[4] = compound: CCn1cc(-c2ccnc3[nH]c(-c4cccc(CN(C)C)c4)cc23)c(-c2ccc(NC(=O)N(C)C)cc2)n1
Procedure, shortened: as §1

[5] = compound: CN1CCC(CNc2ccc3ncc(-c4cccc(OC(F)(F)F)c4)n3n2)CC1
Procedure, shortened: as §1

saracatinib = compound: CN1CCN(CCOc2cc(OC3CCOCC3)c3c(Nc4c(Cl)ccc5c4OCO5)ncnc3c2)CC1 [saracatinib]
Procedure, shortened: as §1

sotrastaurin = compound: CN1CCN(c2nc(C3=C(c4c[nH]c5ccccc45)C(=O)NC3=O)c3ccccc3n2)CC1 [sotrastaurin]
Procedure, shortened: as §1

alvocidib = compound: CN1CC[C@H](c2c(O)cc(O)c3c(=O)cc(-c4ccccc4Cl)oc23)[C@H](O)C1 [alvocidib]
Procedure, shortened: as §1

Tubastatin A = compound: CN1CCc2c(c3ccccc3n2Cc2ccc(C(=O)NO)cc2)C1 [Tubastatin A]
Procedure, shortened: as §1

[6] = compound: CNC(=O)C1=CC=CC=C1NC2=NC(=NC=C2Cl)NC3=C(C=C(C=C3)N4CCOCC4)OC
Procedure, shortened: as §1

defactinib = compound: CNC(=O)c1ccc(Nc2ncc(C(F)(F)F)c(NCc3nccnc3N(C)S(C)(=O)=O)n2)cc1 [defactinib]
Procedure, shortened: as §1

[7] = compound: CNc1nc(-c2ccc3c(N)n[nH]c3c2)cc(N2C[C@@H](C(=O)NC3CCCCC3)CC[C@H]2C)n1
Procedure, shortened: as §1

encorafenib = compound: COC(=O)N[C@@H](C)CNc1nccc(-c2cn(C(C)C)nc2-c2cc(Cl)cc(NS(C)(=O)=O)c2F)n1 [encorafenib]
Procedure, shortened: as §1

[8] = compound: COC(=O)[C@H](CCSC)NC(=O)C1=C(C=C(C=C1)NC[C@H](CS)N)C2=CC=CC=C2
Procedure, shortened: as §1

alisertib = compound: COc1cc(Nc2ncc3c(n2)-c2ccc(Cl)cc2C(c2c(F)cccc2OC)=NC3)ccc1C(=O)O [alisertib]
Procedure, shortened: as §1

[9] = compound: COc1cc2nc(-c3cc(F)ccc3O)nc(N[C@@H]3CNC[C@H]3C(C)(C)O)c2cc1OC
Procedure, shortened: as §1

gefitinib = compound: COc1cc2ncnc(Nc3ccc(F)c(Cl)c3)c2cc1OCCCN1CCOCC1 [gefitinib]
Procedure, shortened: as §1

Measured: log2 fold change

FASTKD5 (UniProt Q7L8L6)
Sequence of UniProt Q7L8L6 (Q7L8L6 whole entry, looked up): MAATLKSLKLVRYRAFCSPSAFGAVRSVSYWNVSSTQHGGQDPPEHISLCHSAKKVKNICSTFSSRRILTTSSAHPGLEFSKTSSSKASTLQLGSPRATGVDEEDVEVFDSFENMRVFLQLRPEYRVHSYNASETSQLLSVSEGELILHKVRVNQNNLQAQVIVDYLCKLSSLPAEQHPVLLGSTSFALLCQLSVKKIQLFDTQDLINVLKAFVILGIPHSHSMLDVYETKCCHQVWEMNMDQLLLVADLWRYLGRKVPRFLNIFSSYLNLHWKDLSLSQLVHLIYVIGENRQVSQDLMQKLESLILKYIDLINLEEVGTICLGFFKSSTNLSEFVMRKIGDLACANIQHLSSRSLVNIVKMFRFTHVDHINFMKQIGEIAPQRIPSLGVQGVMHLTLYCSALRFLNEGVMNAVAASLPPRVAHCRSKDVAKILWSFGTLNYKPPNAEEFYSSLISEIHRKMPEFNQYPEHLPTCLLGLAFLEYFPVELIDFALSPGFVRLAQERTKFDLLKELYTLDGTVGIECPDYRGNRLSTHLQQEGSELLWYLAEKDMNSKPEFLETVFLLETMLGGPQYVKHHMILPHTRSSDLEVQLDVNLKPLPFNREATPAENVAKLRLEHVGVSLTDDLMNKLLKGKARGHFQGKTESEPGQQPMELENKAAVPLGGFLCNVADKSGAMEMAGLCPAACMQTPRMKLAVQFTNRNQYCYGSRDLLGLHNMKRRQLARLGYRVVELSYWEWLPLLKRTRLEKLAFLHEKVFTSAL
inactive: vemurafenib -0.003 | [1] 0.008 | barasertib -0.047 | [2] 0.073 | volasertib -0.065 | [3] 0.028 | [4] 0.082 | [5] -0.245 | saracatinib 0.043 | sotrastaurin -0.026 | alvocidib 0.024 | Tubastatin A -0.11 | [6] 0.03 | defactinib 0.011 | [7] -0.017 | encorafenib 0.064 | [8] 0.135 | alisertib 0.002 | [9] 0.072 | gefitinib -0.018

ERLIN2 (UniProt O94905)
Sequence of UniProt O94905 (O94905 whole entry, looked up): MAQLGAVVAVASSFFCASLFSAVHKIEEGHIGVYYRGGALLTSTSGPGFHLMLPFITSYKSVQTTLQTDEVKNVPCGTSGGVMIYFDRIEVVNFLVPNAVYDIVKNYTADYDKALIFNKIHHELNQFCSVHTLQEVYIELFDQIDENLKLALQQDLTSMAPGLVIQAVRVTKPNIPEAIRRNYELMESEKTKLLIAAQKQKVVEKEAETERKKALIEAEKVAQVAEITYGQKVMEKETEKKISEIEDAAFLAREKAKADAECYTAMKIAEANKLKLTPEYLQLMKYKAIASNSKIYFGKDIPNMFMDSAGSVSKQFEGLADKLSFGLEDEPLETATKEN
active: [4] 0.384
inactive: vemurafenib -0.003 | [1] 0.012 | barasertib 0.021 | [2] 0.05 | volasertib -0.029 | [3] 0.012 | [5] -0.135 | saracatinib 0.008 | sotrastaurin -0.008 | alvocidib 0.164 | Tubastatin A 0.016 | [6] 0.005 | defactinib 0.002 | [7] 0 | encorafenib 0.045 | [8] -0.164 | alisertib 0 | [9] -0.06 | gefitinib 0.005

FNBP1L (UniProt Q5T0N5)
Sequence of UniProt Q5T0N5 (Q5T0N5 whole entry, looked up): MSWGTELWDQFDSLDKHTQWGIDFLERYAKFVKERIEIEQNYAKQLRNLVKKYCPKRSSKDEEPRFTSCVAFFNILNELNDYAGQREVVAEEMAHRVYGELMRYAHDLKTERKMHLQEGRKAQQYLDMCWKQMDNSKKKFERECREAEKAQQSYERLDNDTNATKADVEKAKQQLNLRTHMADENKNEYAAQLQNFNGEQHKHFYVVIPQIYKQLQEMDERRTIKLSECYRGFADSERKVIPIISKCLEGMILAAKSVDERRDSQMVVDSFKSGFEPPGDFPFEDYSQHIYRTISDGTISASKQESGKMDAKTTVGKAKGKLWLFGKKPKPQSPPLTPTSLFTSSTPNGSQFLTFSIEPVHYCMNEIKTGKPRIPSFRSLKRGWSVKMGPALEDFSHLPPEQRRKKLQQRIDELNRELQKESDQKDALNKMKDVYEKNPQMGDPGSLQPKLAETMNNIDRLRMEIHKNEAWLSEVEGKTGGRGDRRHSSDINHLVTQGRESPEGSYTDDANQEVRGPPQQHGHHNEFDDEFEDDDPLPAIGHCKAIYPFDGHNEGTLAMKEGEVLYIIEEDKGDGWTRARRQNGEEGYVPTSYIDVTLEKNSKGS
inactive: vemurafenib 0.003 | [1] 0.029 | barasertib 0.167 | [2] -0.085 | volasertib -0.068 | [3] -0.013 | [4] -0.024 | [5] -0.019 | saracatinib -0.013 | sotrastaurin 0.048 | alvocidib 0.04 | Tubastatin A -0.043 | [6] 0.023 | defactinib -0.066 | encorafenib 0.045 | [8] 0.034 | alisertib 0.005 | [9] -0.015 | gefitinib 0.099
active: [7] 0.357

EIF2B3 (UniProt Q9NR50)
Sequence of UniProt Q9NR50 (Q9NR50 whole entry, looked up): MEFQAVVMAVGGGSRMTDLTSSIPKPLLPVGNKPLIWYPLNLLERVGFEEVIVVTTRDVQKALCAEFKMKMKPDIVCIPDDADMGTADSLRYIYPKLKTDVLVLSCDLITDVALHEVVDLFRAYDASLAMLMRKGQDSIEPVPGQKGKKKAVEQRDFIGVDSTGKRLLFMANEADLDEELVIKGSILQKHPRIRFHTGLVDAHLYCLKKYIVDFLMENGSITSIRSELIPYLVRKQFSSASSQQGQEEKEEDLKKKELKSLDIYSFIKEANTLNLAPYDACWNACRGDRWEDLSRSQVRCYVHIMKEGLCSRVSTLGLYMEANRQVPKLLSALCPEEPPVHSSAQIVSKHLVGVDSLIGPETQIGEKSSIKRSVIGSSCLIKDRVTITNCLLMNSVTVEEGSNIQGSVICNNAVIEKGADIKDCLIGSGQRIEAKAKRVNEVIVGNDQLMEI
active: [4] 0.287
inactive: vemurafenib 0.013 | [1] 0.021 | barasertib -0.008 | [2] -0.028 | volasertib -0.02 | [3] 0.044 | [5] -0.111 | saracatinib 0.005 | sotrastaurin -0.003 | alvocidib 0.071 | Tubastatin A -0.103 | [6] -0.009 | defactinib 0.008 | [7] -0.012 | encorafenib -0.007 | [8] 0.057 | alisertib -0.016 | [9] -0.007 | gefitinib -0.041

GABPB1 (UniProt Q06547)
Sequence of UniProt Q06547 (Q06547 whole entry, looked up): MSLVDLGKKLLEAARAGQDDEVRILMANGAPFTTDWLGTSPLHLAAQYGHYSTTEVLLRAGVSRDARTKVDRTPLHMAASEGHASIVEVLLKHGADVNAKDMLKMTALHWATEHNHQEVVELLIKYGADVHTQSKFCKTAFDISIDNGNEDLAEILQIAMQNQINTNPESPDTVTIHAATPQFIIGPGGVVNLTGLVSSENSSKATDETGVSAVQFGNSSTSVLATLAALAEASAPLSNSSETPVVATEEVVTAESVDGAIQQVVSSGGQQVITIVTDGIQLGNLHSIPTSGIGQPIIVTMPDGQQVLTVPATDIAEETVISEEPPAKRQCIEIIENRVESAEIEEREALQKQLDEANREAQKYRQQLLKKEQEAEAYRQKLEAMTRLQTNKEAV
inactive: vemurafenib -0.05 | [1] 0.01 | barasertib 0.014 | [2] -0.024 | volasertib 0.025 | [3] 0.006 | [4] 0.193 | [5] -0.199 | saracatinib 0.057 | sotrastaurin 0.023 | alvocidib 0.181 | Tubastatin A -0.001 | [6] -0.028 | defactinib 0.005 | [7] 0 | encorafenib 0.036 | [8] 0.097 | alisertib -0.016 | [9] -0.043 | gefitinib 0.024

EXOC2 (UniProt Q96KP1)
inactive: vemurafenib 0.018 | [1] 0.109 | barasertib 0.041 | [2] -0.028 | volasertib -0.043 | [3] 0.031 | [4] 0.017 | [5] -0.094 | saracatinib 0.034 | sotrastaurin 0.049 | alvocidib 0.025 | Tubastatin A -0.107 | [6] -0.012 | defactinib 0.046 | [7] -0.048 | encorafenib 0.031 | [8] 0.027 | alisertib 0 | [9] 0.007 | gefitinib 0.005

FKBP8 isoform 2 (UniProt Q14318)
inactive: vemurafenib -0.037 | [1] -0.01 | barasertib 0.366 | [2] -0.045 | volasertib 0.005 | [3] -0.029 | [4] 0.033 | [5] -0.084 | saracatinib -0.022 | sotrastaurin 0.006 | alvocidib 0.004 | Tubastatin A -0.123 | [6] 0.02 | defactinib 0.024 | [7] -0.018 | encorafenib 0.009 | [8] 0.112 | alisertib 0.027 | [9] 0.001 | gefitinib 0.01

EIF2D (UniProt P41214)
Sequence of UniProt P41214 (P41214 whole entry, looked up): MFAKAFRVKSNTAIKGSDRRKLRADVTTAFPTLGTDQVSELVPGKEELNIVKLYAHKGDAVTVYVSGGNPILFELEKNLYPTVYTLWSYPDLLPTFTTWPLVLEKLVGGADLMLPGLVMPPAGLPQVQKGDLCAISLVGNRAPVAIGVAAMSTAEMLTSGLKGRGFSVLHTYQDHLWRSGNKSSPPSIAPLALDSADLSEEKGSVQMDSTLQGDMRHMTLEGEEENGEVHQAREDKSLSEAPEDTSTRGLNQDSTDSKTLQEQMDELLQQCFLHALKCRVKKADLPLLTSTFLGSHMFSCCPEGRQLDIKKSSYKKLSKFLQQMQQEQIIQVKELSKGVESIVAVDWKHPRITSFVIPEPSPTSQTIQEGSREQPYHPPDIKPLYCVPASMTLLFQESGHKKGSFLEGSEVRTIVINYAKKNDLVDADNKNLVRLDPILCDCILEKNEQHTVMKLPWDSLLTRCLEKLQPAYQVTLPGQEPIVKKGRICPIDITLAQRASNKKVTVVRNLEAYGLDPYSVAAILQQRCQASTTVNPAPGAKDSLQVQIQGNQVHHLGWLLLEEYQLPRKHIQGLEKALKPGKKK
inactive: vemurafenib 0.041 | [1] 0.024 | barasertib 0.017 | [2] -0.074 | volasertib -0.052 | [3] 0.001 | [4] -0.02 | [5] -0.071 | saracatinib -0.002 | sotrastaurin 0.026 | alvocidib 0.017 | Tubastatin A -0.083 | [6] 0.003 | defactinib 0.033 | [7] -0.024 | encorafenib -0.014 | [8] 0.164 | alisertib 0.013 | [9] -0.018 | gefitinib -0.031

ERI1 (UniProt Q8IV48)
Sequence of UniProt Q8IV48 (Q8IV48 whole entry, looked up): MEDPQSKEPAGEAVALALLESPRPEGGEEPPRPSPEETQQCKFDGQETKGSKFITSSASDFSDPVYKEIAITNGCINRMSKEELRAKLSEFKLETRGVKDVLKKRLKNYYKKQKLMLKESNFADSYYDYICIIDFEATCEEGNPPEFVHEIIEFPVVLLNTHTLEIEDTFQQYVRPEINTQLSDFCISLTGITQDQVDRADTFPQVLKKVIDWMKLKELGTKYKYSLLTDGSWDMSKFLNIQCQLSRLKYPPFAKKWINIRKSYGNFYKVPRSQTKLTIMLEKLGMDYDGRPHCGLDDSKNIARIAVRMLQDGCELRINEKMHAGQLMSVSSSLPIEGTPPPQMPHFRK
inactive: vemurafenib 0.01 | [1] 0.01 | barasertib 0.008 | [2] -0.018 | volasertib -0.023 | [3] -0.008 | [4] 0.065 | [5] -0.112 | saracatinib -0.006 | sotrastaurin 0.034 | alvocidib 0.008 | Tubastatin A 0 | [6] 0.026 | defactinib 0.004 | [7] -0.021 | encorafenib 0.025 | [8] 0.118 | alisertib -0.015 | [9] -0.02 | gefitinib -0.007

EHD2 (UniProt Q9NZN4)
Sequence of UniProt Q9NZN4 (Q9NZN4 whole entry, looked up): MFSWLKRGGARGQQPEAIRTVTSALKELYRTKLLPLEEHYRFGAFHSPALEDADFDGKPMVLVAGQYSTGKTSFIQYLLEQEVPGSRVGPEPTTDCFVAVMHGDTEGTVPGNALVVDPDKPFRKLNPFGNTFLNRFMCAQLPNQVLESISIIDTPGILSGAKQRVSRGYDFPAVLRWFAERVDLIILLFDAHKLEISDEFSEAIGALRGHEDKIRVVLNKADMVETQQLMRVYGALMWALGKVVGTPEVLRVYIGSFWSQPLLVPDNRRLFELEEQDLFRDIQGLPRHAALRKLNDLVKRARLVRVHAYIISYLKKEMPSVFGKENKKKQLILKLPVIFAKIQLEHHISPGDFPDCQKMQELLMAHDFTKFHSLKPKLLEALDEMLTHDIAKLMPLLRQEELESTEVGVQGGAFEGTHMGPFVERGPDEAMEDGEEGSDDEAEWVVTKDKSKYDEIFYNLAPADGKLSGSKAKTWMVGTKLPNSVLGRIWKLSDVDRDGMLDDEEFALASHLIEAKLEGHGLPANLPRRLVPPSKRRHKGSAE
inactive: vemurafenib 0.046 | [1] 0 | barasertib 0.022 | [2] 0.007 | volasertib -0.111 | [3] 0.005 | [4] 0.016 | [5] -0.066 | saracatinib 0.075 | sotrastaurin 0.017 | alvocidib -0.012 | Tubastatin A -0.051 | [6] 0.055 | defactinib 0.032 | [7] -0.037 | encorafenib 0.001 | [8] 0.246 | alisertib -0.015 | [9] 0.071 | gefitinib -0.04

ENSA isoform 3 (UniProt O43768)
Sequence of UniProt O43768 (O43768 whole entry, looked up): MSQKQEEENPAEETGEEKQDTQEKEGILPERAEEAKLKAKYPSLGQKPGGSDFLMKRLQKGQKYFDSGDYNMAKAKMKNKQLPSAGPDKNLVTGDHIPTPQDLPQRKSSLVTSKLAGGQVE
inactive: vemurafenib -0.034 | [1] -0.016 | barasertib -0.052 | [2] 0.049 | volasertib 0.025 | [3] 0.033 | [4] 0.212 | [5] -0.058 | saracatinib -0.021 | sotrastaurin -0.007 | alvocidib 0.015 | Tubastatin A -0.038 | [6] -0.012 | defactinib 0.03 | [7] -0.027 | encorafenib -0.024 | [8] -0.053 | alisertib -0.014 | [9] 0.001 | gefitinib 0.001

FAU (UniProt E9PR30)
active: [4] 0.33
inactive: vemurafenib -0.009 | [1] -0.015 | barasertib -0.17 | [2] 0.005 | volasertib -0.002 | [3] 0.036 | [5] -0.076 | saracatinib -0.042 | sotrastaurin -0.012 | alvocidib 0.073 | Tubastatin A 0.02 | [6] -0.087 | defactinib 0.003 | [7] 0.013 | encorafenib -0.04 | [8] 0.013 | alisertib 0.035 | [9] -0.016 | gefitinib -0.044

GART (UniProt P22102)
inactive: vemurafenib 0.007 | [1] 0.001 | barasertib 0.028 | [2] -0.066 | volasertib -0.054 | [3] 0.038 | [4] 0.124 | [5] -0.013 | saracatinib 0.011 | sotrastaurin -0.023 | alvocidib 0.021 | Tubastatin A -0.073 | [6] 0.002 | defactinib -0.024 | [7] 0.021 | encorafenib -0.027 | [8] 0.08 | alisertib 0.008 | [9] -0.004 | gefitinib -0.017

EWSR1 isoform 5 (UniProt Q01844)
inactive: vemurafenib 0.033 | [1] -0.023 | barasertib -0.013 | [2] 0.039 | volasertib 0.045 | [3] -0.006 | [4] -0.019 | [5] 0.021 | saracatinib -0.017 | sotrastaurin 0.037 | alvocidib -0.002 | Tubastatin A 0.101 | [6] -0.017 | defactinib -0.011 | [7] 0.021 | encorafenib -0.022 | [8] -0.036 | alisertib 0.049 | [9] -0.005 | gefitinib -0.003

ENO1 isoform 2 (UniProt P06733)
Sequence of UniProt P06733 (P06733 whole entry, looked up): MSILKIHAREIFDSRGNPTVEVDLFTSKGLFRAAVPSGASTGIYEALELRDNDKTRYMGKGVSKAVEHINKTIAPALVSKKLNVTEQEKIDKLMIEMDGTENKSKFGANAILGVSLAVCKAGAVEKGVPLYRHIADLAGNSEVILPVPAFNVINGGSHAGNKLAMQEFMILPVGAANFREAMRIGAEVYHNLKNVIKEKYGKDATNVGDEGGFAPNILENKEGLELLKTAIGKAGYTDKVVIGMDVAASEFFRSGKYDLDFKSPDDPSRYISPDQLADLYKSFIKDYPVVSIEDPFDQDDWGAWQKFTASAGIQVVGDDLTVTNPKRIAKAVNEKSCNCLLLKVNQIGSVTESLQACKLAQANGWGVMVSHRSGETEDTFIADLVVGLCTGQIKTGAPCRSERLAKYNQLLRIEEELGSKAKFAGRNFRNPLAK
active: [5] 0.269
inactive: vemurafenib 0.02 | [1] -0.005 | barasertib -0.09 | [2] 0.073 | volasertib 0.004 | [3] -0.021 | [4] -0.263 | saracatinib 0.01 | sotrastaurin 0.01 | alvocidib -0.174 | Tubastatin A 0.085 | [6] -0.13 | defactinib -0.001 | [7] 0.009 | encorafenib 0.033 | [8] -0.033 | alisertib 0.022 | [9] -0.004 | gefitinib -0.015

GEMIN2 (UniProt O14893)
Sequence of UniProt O14893 (O14893 whole entry, looked up): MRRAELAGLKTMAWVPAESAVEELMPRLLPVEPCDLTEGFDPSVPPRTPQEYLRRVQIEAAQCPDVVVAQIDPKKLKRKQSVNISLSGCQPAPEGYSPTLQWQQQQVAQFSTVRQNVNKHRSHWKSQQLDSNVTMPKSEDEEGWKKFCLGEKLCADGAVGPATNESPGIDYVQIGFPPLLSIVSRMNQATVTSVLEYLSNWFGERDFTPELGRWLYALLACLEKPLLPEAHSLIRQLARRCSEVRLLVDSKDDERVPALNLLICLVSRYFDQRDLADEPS
inactive: vemurafenib 0.061 | [1] -0.017 | barasertib 0.052 | [2] 0.033 | volasertib 0.009 | [3] 0.011 | [4] -0.052 | [5] 0.029 | saracatinib 0.025 | sotrastaurin -0.045 | alvocidib 0.034 | Tubastatin A -0.053 | [6] 0.001 | defactinib -0.006 | [7] 0.013 | encorafenib 0.095 | [8] -0.009 | alisertib -0.017 | [9] 0.009 | gefitinib -0.1
